In PubChem BioAssay (EPA / NIEHS):
Inconclusive results are not listed. Calls of active or inactive are those of the source. How the source made its calls, unless noted: active means hit-call score of the fitted dose curve at least 0.9, where 1 is the maximum; inactive means score below 0.9.

What was measured:
[1] = molecular target: Hepatocyte nuclear factor 4-alpha (Homo sapiens) (UniProt P41235); assay: ATG_HNF4a_TRANS: Attagene TRANS-FACTORIAL HepG2 Assay for human Hepatocyte Nuclear Factor 4 alpha (HNF4a) (AID 2282982; active means hit-call score of the fitted dose curve at least 0.9, where 1 is the maximum); settings: HepG2 HNF4a transactivation reporter, mRNA readout
Method in brief: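 Gain-of-signal mRNA induction, relative to DMSO vehicle, was read after 24 h compound treatment of HepG2 cells bearing transfected GAL4-UAS reporters. Detection used RT-PCR, 6-FAM primer extension and capillary electrophoresis.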

[2] = ATG_M_06_TRANS: Attagene TRANS-FACTORIAL HepG2 Assay for M06 Transcription Factor (Internal Marker) (AID 2282983; active means hit-call score of the fitted dose curve at least 0.9, where 1 is the maximum); settings: HepG2 Attagene TRANS M06 internal marker reporter
Method in brief: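 Cells: HepG2, transient multi-reporter transfection. Exposure: 24 h. Detection: RT-PCR, 6-FAM labelling, HpaI digestion (2 h, 37 °C), capillary electrophoresis. Baseline: DMSO.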

[3] = molecular target: Nuclear receptor subfamily 4 group A member 2 (Homo sapiens) (UniProt P43354); assay: ATG_NURR1_TRANS: Attagene TRANS-FACTORIAL HepG2 Assay for human Nuclear Receptor Related Protein 1 (NURR1) (AID 2282985; active means hit-call score of the fitted dose curve at least 0.9, where 1 is the maximum); settings: HepG2 Attagene TRANS reporter, mRNA readout
Method in brief: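 HepG2 / transient MRTU transfection / 24 h compound exposure / RT-PCR + CE fluorescence of reporter mRNA / gain-of-signal vs DMSO.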

[4] = molecular target: Transcriptional activator Myb (Homo sapiens) (UniProt P10242); assay: ATG_Myb_CIS: Attagene CIS-FACTORIAL HepG2 Assay for human Myeloblastosis (Myb) Proto-Oncogene Transcription Factor (AID 2282986); settings: HepG2 Attagene CIS-FACTORIAL Myb reporter transcription; actives raise or lower the signal
Method in brief: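 Endogenous transcription factor activity at a Myb-responsive cis element is reported in human liver HepG2 cells after 24 h chemical treatment. Reporter mRNA is detected by RT-PCR and capillary electrophoresis fluorescence, with DMSO as baseline.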

[5] = molecular target: Nuclear respiratory factor 1 (Homo sapiens) (UniProt Q16656); assay: ATG_NRF1_CIS: Attagene CIS-FACTORIAL HepG2 Assay for human Nuclear Respiratory Factor 1 (NRF1) Orphan Gene (AID 2282987); settings: HepG2 NRF1 cis-element reporter, Attagene multiplex; actives raise or lower the signal
Method in brief: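 Human hepatoma HepG2 cells carrying transfected promoter-regulated reporter units were incubated with test chemicals for 24 h. Reporter transcripts were measured by RT-PCR plus capillary electrophoresis, and endpoints derived by bidirectional fitting with DMSO as baseline.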

[6] = ATG_NFI_CIS: Attagene CIS-FACTORIAL HepG2 Assay for human Nuclear Factor I (NFI) (AID 2282989); settings: HepG2 cis-regulatory reporter, NFI response element transcription; actives raise or lower the signal
Method in brief: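 Endogenous TF activity in HepG2 cells transiently transfected with cis-element-driven multiplexed reporter units, read 24 h after dosing. Reporter mRNA quantified by RT-PCR, 6-FAM labelling, HpaI digestion and capillary electrophoresis; bidirectional fit versus DMSO.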

[7] = molecular target: Myc proto-oncogene protein (Homo sapiens) (UniProt P01106); assay: ATG_Myc_CIS: Attagene CIS-FACTORIAL HepG2 Assay for human Myelocytomatosis (Myc) Proto-Oncogene Transcription Factor (AID 2282990); settings: HepG2, Attagene cis-reporter transcription factor activity; actives raise or lower the signal
Method in brief: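 Fluorescence intensity of reporter-specific cDNA fragments, separated by capillary electrophoresis, gives the signal. Transfected HepG2 cells carrying cis-promoter reporter constructs are incubated with compound for 24 h; DMSO serves as baseline.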

[8] = ATG_NF_kB_CIS: Attagene CIS-FACTORIAL HepG2 Assay for human Nuclear Factor Kappa B (NF-kB) (AID 2282991); settings: HepG2 Attagene cis-factorial NF-kB reporter mRNA; actives raise or lower the signal
Method in brief: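 Multiplexed cis-reporter assay in transiently transfected HepG2. 24 h treatment; RNA isolated, RT-PCR, labelled fragments resolved by CE. DMSO baseline.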

[9] = ATG_NRF2_ARE_CIS: Attagene CIS-FACTORIAL HepG2 Assay for human Nuclear Factor Erythroid 2 Related Factor 2 (NFR2) response to Antioxidant Response Elements (ARE) (AID 2282992); settings: HepG2 Attagene ARE/NRF2 reporter, transcription factor activity; actives raise or lower the signal;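 on AC50: reporter mRNA level measured by RT-PCR and capillary electrophoresis fluorescence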
Method in brief: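 Transient MRTU transfection of HepG2; 24 h compound exposure; TriZol RNA, RT with oligo(dT), PCR, 6-FAM primer extension, HpaI cut, CE. Bidirectional fit vs DMSO.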

[10] = ATG_Oct_MLP_CIS: Attagene CIS-FACTORIAL HepG2 Assay for human Octamer-Binding Transcription Factor (Oct) (AID 2282993); settings: HepG2 Attagene cis-factorial Oct reporter, mRNA; actives raise or lower the signal
Method in brief: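 HepG2 cells transiently transfected with cis-element-driven reporter transcription units (endogenous TF activity); 24 h compound exposure. Reporter mRNA quantified by RT-PCR, 6-FAM labelling, HpaI digestion and capillary electrophoresis; bidirectional fit versus DMSO baseline.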

[11] = molecular target: Cellular tumor antigen p53 (Homo sapiens) (UniProt P04637); assay: ATG_p53_CIS: Attagene CIS-FACTORIAL HepG2 Assay for human p53 Transcription Factor (AID 2282994); settings: HepG2 p53 cis-element reporter, Attagene mRNA; actives raise or lower the signal
Method in brief: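 HepG2, transient MRTU transfection (cis promoter elements, endogenous TFs); 24 h dosing; RNA isolation, RT-PCR, 6-FAM primer extension, HpaI digest, CE fluorescence; bidirectional fit vs DMSO.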

[12] = molecular target: Oxysterols receptor LXR-beta (Homo sapiens) (UniProt P55055); assay: ATG_LXRb_TRANS: Attagene TRANS-FACTORIAL HepG2 Assay for human Liver X Receptor beta (LXRb) (AID 2282981; active means hit-call score of the fitted dose curve at least 0.9, where 1 is the maximum); settings: HepG2 Attagene TRANS GAL4-LXRb reporter, mRNA
Method in brief: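 Gain-of-signal mRNA reporter endpoint, DMSO as negative control. Transiently transfected HepG2 cells carrying the NR-Gal4 chimera and GAL4-UAS reporter units were treated 24 h; transcripts quantified by RT-PCR and capillary electrophoresis fluorescence.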

[13] = ATG_M_32_TRANS: Attagene TRANS-FACTORIAL HepG2 Assay for M32 Transcription Factor (Internal Marker) (AID 2282984; active means hit-call score of the fitted dose curve at least 0.9, where 1 is the maximum;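 further: transcript level of a background control reporter unit measured by RT-PCR and capillary electrophoresis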); settings: HepG2 Attagene TRANS M32 internal marker reporter
Method in brief: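 Capillary electrophoresis of 6-FAM-labelled reporter fragments gives the signal; data fitted for gain over DMSO negative control. Source: HepG2 cells bearing transient multiple reporter transcription units, 24 h exposure.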

[14] = BSK_3C_TissueFactor: BioMAP Diversity Plus: 3C Assay for Tissue Factor Biomarker Activity (AID 2282997); settings: BioMAP 3C HUVEC, tissue factor biomarker readout; actives raise or lower the signal
Method in brief: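 Dosing of human umbilical vein endothelial cells preceded a 24 h incubation. Tissue Factor was then read by ELISA, with increases and decreases both scored relative to DMSO controls.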

[15] = BSK_3C_uPAR: BioMAP Diversity Plus: 3C Assay for Urokinase-type plasminogen activator receptor (uPAR) Biomarker Activity (AID 2282998); settings: BioMAP 3C HUVEC, uPAR biomarker ELISA; actives raise or lower the signal
Method in brief: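 Primary human umbilical vein endothelial cells, 3C system; surface uPAR measured by ELISA 24 h after dosing. Cytotoxicity via SRB total protein in parallel cultures; bidirectional fit against DMSO.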

[16] = BSK_3C_VCAM1: BioMAP Diversity Plus: 3C Assay for Vascular cell adhesion molecule 1 (VCAM1) Biomarker Activity (AID 2282999); settings: BioMAP 3C HUVEC, VCAM1 ELISA, cytokine-stimulated; actives raise or lower the signal
Method in brief: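 Human umbilical vein endothelial cells (3C system), biomarker read by ELISA 24 h after dosing; bidirectional fit against DMSO baseline. Cytotoxicity tracked by SRB total-protein staining in parallel cultures at biomarker time.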

Measured: AC50

Sequence of Myc proto-oncogene protein (Homo sapiens) (P01106 whole entry, looked up, the tested form may be a part): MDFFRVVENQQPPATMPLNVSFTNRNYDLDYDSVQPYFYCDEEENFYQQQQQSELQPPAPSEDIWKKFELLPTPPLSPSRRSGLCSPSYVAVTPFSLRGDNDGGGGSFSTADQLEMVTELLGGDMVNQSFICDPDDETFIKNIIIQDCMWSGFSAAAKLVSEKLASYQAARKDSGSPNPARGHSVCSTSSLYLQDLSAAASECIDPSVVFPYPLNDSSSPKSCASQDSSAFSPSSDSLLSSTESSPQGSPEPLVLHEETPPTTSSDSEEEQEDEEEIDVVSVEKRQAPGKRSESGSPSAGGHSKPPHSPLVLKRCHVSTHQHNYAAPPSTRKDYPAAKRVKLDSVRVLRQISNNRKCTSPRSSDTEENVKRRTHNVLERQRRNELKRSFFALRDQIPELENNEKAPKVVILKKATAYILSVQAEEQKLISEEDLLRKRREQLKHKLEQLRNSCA
Sequence of Hepatocyte nuclear factor 4-alpha (Homo sapiens) (P41235 whole entry, looked up, the tested form may be a part): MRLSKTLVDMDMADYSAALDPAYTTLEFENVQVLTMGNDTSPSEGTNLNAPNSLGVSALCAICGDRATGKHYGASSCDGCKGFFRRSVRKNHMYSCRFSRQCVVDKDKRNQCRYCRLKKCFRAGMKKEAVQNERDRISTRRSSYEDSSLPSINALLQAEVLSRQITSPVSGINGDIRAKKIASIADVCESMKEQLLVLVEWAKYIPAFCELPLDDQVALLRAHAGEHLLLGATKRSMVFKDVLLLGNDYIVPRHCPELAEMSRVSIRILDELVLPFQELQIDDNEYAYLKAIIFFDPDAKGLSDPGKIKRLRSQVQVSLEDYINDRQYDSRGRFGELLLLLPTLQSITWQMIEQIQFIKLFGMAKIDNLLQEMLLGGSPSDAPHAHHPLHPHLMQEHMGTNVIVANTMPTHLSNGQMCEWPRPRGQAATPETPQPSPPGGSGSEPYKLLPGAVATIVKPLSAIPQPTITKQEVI
Sequence of Transcriptional activator Myb (Homo sapiens) (P10242 whole entry, looked up): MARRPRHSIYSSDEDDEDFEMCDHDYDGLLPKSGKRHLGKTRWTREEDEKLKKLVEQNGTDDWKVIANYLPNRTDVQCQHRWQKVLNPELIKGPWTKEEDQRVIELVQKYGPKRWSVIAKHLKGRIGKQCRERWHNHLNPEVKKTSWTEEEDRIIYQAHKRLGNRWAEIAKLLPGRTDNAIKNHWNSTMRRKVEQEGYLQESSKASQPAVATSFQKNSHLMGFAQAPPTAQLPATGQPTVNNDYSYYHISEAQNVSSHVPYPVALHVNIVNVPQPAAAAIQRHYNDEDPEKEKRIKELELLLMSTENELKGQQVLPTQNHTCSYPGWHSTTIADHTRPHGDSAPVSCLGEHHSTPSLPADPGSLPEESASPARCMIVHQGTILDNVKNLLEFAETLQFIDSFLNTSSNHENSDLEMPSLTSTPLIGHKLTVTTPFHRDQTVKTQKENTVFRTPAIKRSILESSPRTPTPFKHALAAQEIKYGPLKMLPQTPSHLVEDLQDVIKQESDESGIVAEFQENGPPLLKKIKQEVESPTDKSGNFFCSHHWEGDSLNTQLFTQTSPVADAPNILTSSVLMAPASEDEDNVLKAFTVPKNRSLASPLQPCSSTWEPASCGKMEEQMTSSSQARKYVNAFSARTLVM
Sequence of Nuclear respiratory factor 1 (Homo sapiens) (Q16656 whole entry, looked up): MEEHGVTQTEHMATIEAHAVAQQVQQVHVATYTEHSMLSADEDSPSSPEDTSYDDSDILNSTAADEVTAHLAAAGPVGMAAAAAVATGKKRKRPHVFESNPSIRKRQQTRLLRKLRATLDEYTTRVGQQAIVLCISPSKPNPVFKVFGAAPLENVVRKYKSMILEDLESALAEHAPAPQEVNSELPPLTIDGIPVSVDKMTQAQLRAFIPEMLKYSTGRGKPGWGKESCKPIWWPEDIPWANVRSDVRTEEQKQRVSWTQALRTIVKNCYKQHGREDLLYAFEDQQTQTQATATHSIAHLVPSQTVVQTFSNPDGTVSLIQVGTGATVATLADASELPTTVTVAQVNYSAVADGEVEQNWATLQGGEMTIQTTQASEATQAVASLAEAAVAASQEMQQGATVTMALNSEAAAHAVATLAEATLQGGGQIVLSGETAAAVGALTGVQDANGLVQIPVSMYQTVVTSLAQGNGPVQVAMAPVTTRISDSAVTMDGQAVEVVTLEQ
Sequence of Cellular tumor antigen p53 (Homo sapiens) (P04637 whole entry, looked up): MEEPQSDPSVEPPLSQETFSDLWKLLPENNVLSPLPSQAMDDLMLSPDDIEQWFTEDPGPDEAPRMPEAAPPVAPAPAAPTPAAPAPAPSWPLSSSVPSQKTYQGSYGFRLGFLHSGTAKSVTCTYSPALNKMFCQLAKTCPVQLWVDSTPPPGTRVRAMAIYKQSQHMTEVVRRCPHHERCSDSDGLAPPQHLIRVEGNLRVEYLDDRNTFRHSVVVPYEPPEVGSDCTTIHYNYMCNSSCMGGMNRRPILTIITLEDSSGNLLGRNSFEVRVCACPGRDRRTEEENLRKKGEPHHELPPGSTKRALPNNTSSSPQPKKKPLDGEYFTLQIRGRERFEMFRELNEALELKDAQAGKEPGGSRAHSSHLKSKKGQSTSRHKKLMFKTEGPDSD
Sequence of Nuclear receptor subfamily 4 group A member 2 (Homo sapiens) (P43354 whole entry, looked up): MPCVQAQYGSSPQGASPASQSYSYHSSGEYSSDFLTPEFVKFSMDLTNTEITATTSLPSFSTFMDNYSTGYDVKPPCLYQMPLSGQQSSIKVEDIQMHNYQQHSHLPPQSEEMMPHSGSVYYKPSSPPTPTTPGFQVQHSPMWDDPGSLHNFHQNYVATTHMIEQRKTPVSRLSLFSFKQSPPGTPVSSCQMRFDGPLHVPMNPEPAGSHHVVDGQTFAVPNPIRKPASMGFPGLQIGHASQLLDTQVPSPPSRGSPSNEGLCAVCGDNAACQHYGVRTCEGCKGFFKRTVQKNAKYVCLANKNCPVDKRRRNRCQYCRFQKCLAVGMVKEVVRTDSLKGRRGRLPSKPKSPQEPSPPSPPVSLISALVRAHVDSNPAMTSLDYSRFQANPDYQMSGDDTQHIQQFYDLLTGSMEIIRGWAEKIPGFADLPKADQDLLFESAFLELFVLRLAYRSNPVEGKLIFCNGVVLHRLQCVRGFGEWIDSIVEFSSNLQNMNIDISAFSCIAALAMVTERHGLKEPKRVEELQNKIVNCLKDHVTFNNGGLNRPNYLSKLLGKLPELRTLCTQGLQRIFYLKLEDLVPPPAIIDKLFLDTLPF
Sequence of Oxysterols receptor LXR-beta (Homo sapiens) (P55055 whole entry, looked up, the tested form may be a part): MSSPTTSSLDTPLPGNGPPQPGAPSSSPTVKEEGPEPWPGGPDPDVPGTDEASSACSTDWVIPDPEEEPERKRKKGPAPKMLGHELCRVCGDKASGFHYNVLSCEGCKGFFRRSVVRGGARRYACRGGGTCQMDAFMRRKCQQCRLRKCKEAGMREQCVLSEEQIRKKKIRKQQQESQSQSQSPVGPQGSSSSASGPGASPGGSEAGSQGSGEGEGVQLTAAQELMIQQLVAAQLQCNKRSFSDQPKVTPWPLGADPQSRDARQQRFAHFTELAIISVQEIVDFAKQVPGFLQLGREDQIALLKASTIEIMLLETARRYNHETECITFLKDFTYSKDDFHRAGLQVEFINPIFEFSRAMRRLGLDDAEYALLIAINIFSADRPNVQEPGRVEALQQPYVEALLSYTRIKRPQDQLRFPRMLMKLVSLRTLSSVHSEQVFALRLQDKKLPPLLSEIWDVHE

CN(C)Cc1cc(CN(C)C)c(O)c(CN(C)C)c1
inactive: [1] | [2] | [3] | [4] | [5] | [6] | [7] | [8] | [9] | [10] | [11]

O=C(O[C@@H]1Cc2c(O)cc(O)cc2O[C@@H]1c1cc(O)c(O)c(O)c1)c1cc(O)c(O)c(O)c1
inactive: [12] | [2] | [13] | [3] | [4] | [5] | [6] | [7] | [8] | [9] | [10] | [11]

O=C(O)/C=C/c1ccccc1
inactive: [2] | [13] | [3] | [4] | [5] | [6] | [7] | [8] | [9] | [10] | [11]

CC(=O)CC(=O)Nc1ccccc1C
inactive: [1] | [2] | [4] | [5] | [6] | [7] | [8] | [9] | [10] | [11]

Cc1cc(C)c(C=O)c(C)c1
inactive: [12] | [1] | [4] | [5] | [7] | [8] | [9] | [10] | [11]

CCCCOCC(C)O (stereo not given)
inactive: [1] | [2] | [3] | [4] | [5] | [7] | [8] | [9] | [10] | [11]

CCOC(=O)c1ccccc1C
inactive: [12] | [2] | [3] | [4] | [6] | [7] | [8] | [9] | [10] | [11]

CC(C)CC(=O)OCc1ccccc1
inactive: [1] | [2] | [3] | [4] | [5] | [6] | [8] | [9] | [10] | [11]

C=C(C)[C@@H]1CC=C(C)CC1
inactive: [12] | [2] | [3] | [4] | [5] | [6] | [7] | [9] | [10] | [11]

CC/C=C\CCOC(=O)c1ccccc1O
active: [9] 100 µM | [11] 138 µM | [14] 25.4 µM | [15] 31.8 µM | [16] 30.1 µM
inactive: [1] | [13] | [3] | [4] | [5] | [6] | [7] | [8] | [10]

COc1nccnc1CC(C)C
inactive: [12] | [2] | [4] | [7] | [9] | [10] | [11]

C=CC(=O)OCC(C)OCC(C)OCC(C)OC(=O)C=C (stereo not given)
active: [4] 65.2 µM | [9] 25.6 µM | [10] 29.5 µM | [11] 145 µM | [14] 11.6 µM | [15] 24.6 µM | [16] 12.1 µM
inactive: [12] | [1] | [2] | [5] | [6]

C=CC(=O)NCOCCCC
inactive: [2] | [13] | [3] | [4] | [5] | [6] | [7] | [10] | [14] | [15] | [16]
active: [9] 66.5 µM

C[Si](C)(C)N[Si](C)(C)C
inactive: [1] | [2] | [4] | [6] | [9] | [10] | [11]
